In the experiment the target is Voltage-dependent L-type calcium channel subunit alpha-1C (Rattus norvegicus) (UniProt P22002). The experiment can be described thus: ERF_FR_IC_rCACNA1C_Dihydropyridine: Eurofins (ERF) Calcium Ion Channel Binding (Dihydropyridine Site) LeadHunter Assay for rat Cav1.2 (L-type), conducted at France lab site. How it is done: ERF_FR_IC_rCACNA1C_Dihydropyridine is a biochemical, single-readout assay that uses extracted gene-proteins in a cell-free assay. Measurements were taken 1.5 hour after chemical dosing in a 96-well plate. See Cav1.2 (L-type) Rat Calcium Ion Channel Binding (Dihydropyridine Site) Assay, Cerep.ERF_FR_IC_rCACNA1C_Dihydropyridine is an assay component calculated from the ERF_FR_IC_rCACNA1C_Dihydropyridine assay. It is designed to measure radioligand binding using a type of binding reporter as detected by scintillation counting with radiometry technology.Data from the assay component ERF_FR_IC_rCACNA1C_Dihydropyridine was analyzed at the assay endpoint, ERF_FR_IC_rCACNA1C_Dihydropyridine, in the positive analysis fitting direction relative to DMSO as the negative control and baseline of activity. Using a type of binding reporter, loss-of-signal activity can be used to understand changes in binding as they relate to gene CACNA1C. To generalize the intended target to other relatable targets, this assay endpoint is annotated to the ion channel intended target family, where the subfamily is voltage gated (Calcium).
Rat brain cells are incubated for 90 minutes at room temprature with [3H]nitrendipine (0.25 nM) ligand and Nitrendipine as control inhibitor. Test Sample Requirements: Minimum for 1) Screen: 60 ul of 10 mM stock -OR- 1 mg (pre-weighed) for 10 uM final testing. […]

In general, AC50 refers to the concentration at which the activity in the assay is half-maximal.

Active and inactive are the calls of the source. Rule for the calls: active = hit-call score of the fitted dose curve at least 0.9, where 1 is the maximum; inactive = score below 0.9.

Voltage-dependent L-type calcium channel subunit alpha-1C (Rattus norvegicus), sequence (P22002 whole entry, looked up): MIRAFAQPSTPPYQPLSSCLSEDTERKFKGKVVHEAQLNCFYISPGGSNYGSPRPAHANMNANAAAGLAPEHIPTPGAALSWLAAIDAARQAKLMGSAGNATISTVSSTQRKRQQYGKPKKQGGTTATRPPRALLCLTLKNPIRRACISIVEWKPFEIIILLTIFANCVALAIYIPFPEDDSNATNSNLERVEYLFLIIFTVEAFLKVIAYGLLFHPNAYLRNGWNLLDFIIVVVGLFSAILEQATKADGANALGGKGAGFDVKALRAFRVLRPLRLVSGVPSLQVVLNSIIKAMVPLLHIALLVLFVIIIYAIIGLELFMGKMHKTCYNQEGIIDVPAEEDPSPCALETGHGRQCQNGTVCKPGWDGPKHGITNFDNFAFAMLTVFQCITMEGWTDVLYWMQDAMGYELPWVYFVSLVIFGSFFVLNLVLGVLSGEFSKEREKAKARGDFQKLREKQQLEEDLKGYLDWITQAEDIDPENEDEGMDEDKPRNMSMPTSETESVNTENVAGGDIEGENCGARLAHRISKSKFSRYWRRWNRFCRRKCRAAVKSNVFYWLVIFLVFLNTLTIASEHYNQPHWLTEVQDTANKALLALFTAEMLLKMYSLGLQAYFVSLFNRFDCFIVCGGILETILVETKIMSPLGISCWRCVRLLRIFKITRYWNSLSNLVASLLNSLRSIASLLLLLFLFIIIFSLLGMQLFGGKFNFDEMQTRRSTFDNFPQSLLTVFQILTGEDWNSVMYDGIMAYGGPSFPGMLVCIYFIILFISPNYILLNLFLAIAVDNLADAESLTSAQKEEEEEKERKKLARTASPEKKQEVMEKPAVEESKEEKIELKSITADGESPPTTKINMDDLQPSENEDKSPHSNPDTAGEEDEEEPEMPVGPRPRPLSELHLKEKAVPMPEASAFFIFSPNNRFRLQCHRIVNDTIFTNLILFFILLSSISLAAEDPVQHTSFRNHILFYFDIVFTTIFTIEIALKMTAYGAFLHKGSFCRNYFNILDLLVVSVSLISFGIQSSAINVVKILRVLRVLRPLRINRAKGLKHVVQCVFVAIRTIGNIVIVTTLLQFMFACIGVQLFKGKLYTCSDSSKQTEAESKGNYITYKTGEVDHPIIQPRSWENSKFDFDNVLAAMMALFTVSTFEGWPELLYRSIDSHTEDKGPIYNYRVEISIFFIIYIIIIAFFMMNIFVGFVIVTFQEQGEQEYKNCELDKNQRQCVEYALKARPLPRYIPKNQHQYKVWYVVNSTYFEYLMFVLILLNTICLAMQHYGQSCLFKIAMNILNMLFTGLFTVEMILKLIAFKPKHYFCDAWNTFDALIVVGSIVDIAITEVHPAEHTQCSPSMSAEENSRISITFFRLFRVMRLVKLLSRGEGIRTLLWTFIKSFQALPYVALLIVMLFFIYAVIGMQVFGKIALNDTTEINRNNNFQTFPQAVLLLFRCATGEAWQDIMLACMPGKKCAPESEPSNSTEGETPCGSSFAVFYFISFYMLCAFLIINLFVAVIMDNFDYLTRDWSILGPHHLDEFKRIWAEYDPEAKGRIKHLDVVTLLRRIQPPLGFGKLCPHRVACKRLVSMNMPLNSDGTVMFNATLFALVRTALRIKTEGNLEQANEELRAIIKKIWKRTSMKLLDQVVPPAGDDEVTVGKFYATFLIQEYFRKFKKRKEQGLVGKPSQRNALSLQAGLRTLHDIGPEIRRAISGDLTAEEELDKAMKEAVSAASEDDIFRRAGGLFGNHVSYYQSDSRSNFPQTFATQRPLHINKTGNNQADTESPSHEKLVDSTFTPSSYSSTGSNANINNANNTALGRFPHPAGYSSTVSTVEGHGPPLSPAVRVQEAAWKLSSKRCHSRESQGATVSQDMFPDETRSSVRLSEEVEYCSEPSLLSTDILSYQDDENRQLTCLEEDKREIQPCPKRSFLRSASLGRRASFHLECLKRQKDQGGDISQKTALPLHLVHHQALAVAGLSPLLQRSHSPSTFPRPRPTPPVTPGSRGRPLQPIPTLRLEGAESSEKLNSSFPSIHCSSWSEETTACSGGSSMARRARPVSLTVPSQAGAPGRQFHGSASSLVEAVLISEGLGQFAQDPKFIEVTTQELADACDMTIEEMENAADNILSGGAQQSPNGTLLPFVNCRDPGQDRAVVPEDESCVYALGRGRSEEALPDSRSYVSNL

As for `COc1cc(CCC(=O)CC(=O)CCc2ccc(O)c(OC)c2)ccc1O`, the AC50 is 3.16 µM (active).
